Among the data in ChEMBL document CHEMBL1961873, “Compounds: GSK PKIS; Assays: Nanosyn kinase panel” (2012) are inhibition values, retold here.

The term inhibition denotes the change of the read-out against control, counted positive when it falls.

Assay [1] deals with Platelet-derived growth factor receptor beta (Homo sapiens) (UniProt P09619). The settings on record: at 1 µM.
The target of assay [2] is Tyrosine-protein kinase FRK (Homo sapiens) (UniProt P42685). The settings on record: at 0.1 µM.
Assay [3] shares this target. The conditions noted are these: at 1 µM.
Assay [4] has as its target Protein-tyrosine kinase 2-beta (Homo sapiens) (UniProt Q14289). The conditions noted are these: at 0.1 µM.
The target is the same in assay [5]. The settings on record: at 1 µM.
The target of assay [6] is Proto-oncogene tyrosine-protein kinase receptor Ret (Homo sapiens) (UniProt P07949). The conditions noted are these: at 0.1 µM.
Assay [7] shares this target. The conditions noted are these: at 1 µM.
Assay [8] concerns Proto-oncogene tyrosine-protein kinase receptor Ret (Homo sapiens), P07949 [V804L]. The settings on record: at 0.1 µM.
For assay [9] the test system is unchanged. The conditions noted are these: at 1 µM.
In assay [10] the test system is Proto-oncogene tyrosine-protein kinase receptor Ret (Homo sapiens), P07949 [Y791F]. The settings on record: at 0.1 µM.
Assay [11] shares this test system. The settings on record: at 1 µM.
Assay [12] has as its target Macrophage-stimulating protein receptor (Homo sapiens) (UniProt Q04912). The conditions noted are these: at 0.1 µM.
Assay [13] shares this target. The conditions noted are these: at 1 µM.
Assay [14] addresses Proto-oncogene tyrosine-protein kinase ROS (Homo sapiens) (UniProt P08922). The settings on record: at 0.1 µM.
The target is the same in assay [15]. The conditions noted are these: at 1 µM.
Assay [16] addresses Proto-oncogene tyrosine-protein kinase Src (Homo sapiens) (UniProt P12931). The settings on record: at 0.1 µM.
Assay [17] has the same target. The conditions noted are these: at 1 µM.
Assay [18] concerns the target Tyrosine-protein kinase Srms (Homo sapiens) (UniProt Q9H3Y6). The settings on record: at 0.1 µM.
Assay [19] shares this target. The settings on record: at 1 µM.
Assay [20] concerns the target Tyrosine-protein kinase SYK (Homo sapiens) (UniProt P43405). The conditions noted are these: at 0.1 µM.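 Also: reported percentages are mean inhibition values for SYK.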

Sequence of Protein-tyrosine kinase 2-beta (Homo sapiens) (Q14289 whole entry, looked up): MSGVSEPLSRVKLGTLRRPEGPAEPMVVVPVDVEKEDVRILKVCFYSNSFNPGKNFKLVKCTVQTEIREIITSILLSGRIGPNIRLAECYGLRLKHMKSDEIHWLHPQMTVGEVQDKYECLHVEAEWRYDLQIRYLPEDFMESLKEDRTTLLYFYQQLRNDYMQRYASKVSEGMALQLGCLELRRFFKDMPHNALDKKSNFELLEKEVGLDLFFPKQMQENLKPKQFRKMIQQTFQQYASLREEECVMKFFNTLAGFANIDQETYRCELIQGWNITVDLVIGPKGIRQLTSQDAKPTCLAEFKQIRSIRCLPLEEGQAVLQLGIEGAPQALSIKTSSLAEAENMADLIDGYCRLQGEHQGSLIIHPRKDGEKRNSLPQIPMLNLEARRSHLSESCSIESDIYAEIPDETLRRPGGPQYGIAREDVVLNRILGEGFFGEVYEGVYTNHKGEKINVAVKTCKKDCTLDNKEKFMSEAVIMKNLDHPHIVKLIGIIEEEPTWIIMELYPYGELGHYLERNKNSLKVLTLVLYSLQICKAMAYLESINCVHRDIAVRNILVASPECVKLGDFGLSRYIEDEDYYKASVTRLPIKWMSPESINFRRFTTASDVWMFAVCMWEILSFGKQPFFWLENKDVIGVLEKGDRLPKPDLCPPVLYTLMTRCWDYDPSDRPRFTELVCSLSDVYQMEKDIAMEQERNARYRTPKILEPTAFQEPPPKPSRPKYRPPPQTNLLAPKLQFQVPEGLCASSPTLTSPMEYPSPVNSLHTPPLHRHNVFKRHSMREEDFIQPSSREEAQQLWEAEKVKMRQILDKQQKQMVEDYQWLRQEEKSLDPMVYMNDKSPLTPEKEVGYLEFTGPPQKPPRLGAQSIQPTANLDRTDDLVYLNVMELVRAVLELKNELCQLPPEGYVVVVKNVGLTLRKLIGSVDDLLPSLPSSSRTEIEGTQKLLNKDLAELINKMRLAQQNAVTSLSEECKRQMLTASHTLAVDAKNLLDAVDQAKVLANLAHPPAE
Sequence of Proto-oncogene tyrosine-protein kinase receptor Ret (Homo sapiens), P07949 [Y791F] (P07949 whole entry Y791F): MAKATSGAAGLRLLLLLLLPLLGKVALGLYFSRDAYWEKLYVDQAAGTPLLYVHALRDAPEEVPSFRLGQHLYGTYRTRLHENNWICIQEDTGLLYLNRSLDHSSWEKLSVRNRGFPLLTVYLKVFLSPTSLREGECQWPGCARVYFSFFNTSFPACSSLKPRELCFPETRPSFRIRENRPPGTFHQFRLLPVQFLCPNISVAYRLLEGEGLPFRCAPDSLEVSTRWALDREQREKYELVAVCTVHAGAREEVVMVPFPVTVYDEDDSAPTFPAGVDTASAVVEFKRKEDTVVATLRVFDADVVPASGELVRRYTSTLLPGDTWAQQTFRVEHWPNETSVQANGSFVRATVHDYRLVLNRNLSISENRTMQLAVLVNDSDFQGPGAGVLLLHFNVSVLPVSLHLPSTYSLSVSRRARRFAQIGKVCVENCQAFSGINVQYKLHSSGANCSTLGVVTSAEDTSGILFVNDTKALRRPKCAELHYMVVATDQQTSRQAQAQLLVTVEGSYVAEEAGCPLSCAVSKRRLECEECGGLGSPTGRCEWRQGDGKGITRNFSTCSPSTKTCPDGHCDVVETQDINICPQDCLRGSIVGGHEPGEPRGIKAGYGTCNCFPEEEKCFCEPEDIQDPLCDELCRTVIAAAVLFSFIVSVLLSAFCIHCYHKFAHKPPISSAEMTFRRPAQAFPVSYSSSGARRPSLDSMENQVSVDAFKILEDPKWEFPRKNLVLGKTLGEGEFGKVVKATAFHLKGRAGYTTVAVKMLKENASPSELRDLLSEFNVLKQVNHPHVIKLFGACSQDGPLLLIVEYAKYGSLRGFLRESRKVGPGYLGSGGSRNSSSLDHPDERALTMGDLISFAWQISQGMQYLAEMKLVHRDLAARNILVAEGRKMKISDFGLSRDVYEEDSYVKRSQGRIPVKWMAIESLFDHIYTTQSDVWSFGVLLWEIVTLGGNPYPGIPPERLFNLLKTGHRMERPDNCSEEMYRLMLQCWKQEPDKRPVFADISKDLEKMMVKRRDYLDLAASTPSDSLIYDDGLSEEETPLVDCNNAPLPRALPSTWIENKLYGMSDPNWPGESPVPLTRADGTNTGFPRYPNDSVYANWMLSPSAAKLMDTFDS
Sequence of Proto-oncogene tyrosine-protein kinase Src (Homo sapiens) (P12931 2-536 limits assumed): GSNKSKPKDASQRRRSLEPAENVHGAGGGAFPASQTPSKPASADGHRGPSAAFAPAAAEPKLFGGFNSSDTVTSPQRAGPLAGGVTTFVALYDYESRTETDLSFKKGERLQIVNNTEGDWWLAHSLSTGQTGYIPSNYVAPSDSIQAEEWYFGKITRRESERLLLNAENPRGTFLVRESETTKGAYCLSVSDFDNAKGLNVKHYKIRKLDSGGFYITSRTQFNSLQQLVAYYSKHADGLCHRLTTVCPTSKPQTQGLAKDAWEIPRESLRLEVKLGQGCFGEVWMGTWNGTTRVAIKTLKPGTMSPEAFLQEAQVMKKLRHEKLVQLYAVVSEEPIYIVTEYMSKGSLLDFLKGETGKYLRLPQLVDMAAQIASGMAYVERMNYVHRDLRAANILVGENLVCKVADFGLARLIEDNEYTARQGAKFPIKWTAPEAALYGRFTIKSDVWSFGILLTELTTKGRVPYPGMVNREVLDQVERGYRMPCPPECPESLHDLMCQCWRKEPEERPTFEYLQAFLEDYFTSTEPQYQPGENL
Sequence of Tyrosine-protein kinase FRK (Homo sapiens) (P42685 whole entry): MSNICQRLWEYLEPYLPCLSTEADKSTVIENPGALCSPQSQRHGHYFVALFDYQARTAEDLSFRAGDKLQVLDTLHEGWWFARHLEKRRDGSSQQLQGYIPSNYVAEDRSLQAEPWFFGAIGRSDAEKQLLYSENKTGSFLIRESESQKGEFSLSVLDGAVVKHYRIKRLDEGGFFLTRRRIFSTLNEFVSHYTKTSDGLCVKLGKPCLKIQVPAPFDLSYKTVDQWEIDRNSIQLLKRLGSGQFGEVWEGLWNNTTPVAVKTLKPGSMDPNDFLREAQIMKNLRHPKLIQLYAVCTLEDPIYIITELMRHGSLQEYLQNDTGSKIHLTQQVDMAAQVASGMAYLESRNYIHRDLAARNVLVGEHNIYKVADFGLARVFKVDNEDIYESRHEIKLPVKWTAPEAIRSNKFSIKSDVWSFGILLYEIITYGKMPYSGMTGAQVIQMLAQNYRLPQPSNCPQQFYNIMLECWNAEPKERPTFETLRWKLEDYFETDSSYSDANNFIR
Sequence of Proto-oncogene tyrosine-protein kinase receptor Ret (Homo sapiens) (P07949 whole entry): as the sequence (P07949 whole entry Y791F) above, with F791Y counted along it
Sequence of Tyrosine-protein kinase Srms (Homo sapiens) (Q9H3Y6 whole entry): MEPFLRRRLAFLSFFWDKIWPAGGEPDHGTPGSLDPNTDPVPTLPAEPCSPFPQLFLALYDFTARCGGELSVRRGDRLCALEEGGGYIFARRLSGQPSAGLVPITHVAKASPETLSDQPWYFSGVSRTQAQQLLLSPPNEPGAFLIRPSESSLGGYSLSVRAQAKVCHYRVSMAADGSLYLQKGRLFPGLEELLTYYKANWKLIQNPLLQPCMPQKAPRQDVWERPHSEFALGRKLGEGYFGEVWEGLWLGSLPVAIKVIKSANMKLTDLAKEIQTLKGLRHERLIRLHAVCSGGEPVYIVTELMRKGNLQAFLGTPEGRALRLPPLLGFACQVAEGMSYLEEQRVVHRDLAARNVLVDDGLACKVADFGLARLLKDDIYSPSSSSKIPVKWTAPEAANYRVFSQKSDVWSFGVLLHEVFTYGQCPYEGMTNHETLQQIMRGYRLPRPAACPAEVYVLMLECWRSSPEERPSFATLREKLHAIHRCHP
Sequence of Platelet-derived growth factor receptor beta (Homo sapiens) (P09619 whole entry): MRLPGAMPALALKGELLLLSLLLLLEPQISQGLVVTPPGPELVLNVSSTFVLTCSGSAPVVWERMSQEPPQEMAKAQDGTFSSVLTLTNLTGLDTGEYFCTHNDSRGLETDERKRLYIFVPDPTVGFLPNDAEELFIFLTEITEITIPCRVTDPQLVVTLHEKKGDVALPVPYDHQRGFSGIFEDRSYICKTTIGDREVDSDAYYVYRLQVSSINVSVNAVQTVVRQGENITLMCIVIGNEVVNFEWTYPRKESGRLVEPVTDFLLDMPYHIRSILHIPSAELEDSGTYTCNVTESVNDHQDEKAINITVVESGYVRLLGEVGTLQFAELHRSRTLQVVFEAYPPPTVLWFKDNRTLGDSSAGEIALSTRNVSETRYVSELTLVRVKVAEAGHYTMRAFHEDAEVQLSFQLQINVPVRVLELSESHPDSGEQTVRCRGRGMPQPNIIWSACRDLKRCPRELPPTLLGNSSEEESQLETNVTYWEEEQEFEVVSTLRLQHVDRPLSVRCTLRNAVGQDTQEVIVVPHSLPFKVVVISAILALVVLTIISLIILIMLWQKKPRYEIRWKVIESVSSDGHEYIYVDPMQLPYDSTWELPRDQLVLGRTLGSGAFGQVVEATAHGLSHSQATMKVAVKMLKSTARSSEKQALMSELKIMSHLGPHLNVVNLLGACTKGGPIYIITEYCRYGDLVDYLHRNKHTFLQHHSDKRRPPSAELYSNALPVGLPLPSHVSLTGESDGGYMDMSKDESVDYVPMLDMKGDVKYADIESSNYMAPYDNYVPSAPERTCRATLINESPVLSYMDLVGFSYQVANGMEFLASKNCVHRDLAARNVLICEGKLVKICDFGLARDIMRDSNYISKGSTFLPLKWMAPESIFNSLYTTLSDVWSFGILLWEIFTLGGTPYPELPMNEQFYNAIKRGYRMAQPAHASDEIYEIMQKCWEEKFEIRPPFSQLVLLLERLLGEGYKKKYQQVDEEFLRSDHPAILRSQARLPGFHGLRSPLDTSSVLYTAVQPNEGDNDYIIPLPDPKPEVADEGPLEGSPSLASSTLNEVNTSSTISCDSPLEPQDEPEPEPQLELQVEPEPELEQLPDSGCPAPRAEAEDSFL
Sequence of Proto-oncogene tyrosine-protein kinase receptor Ret (Homo sapiens), P07949 [V804L] (P07949 whole entry V804L): as the sequence (P07949 whole entry Y791F) above, with F791Y, V804L counted along it

Regarding `NS(=O)(=O)c1ccc(Nc2cc(-c3cccc(O)c3)n[nH]2)cc1`, the inhibition is 26.1% in assay [1]; 0.88% in [2]; 2.04% in assay [3]; 10.7% in assay [4]; 12.3% in assay [5]; 6.46% in assay [6]. Also, the inhibition in [7] is 15.5%; in [8], 9.69%; in assay [9], 21.3%; in [10], 13.4%; in assay [11], 26.2%; in assay [12] it was 5.75%. For the same compound, the inhibition in [13] is 0.78%; in assay [14], 6.66%; in assay [15], 12.1%; in [16], 3.91%; in assay [17], 11.9%; in [18], -2.79%. Besides, the inhibition is -7.29% in assay [19] and -3.9% in assay [20].

Consider `NC(=O)c1cccc(Nc2nccc(Nc3cccc(F)c3)n2)c1`, for which the inhibition was 54.2% in [1]; 1.18% in [2]; 11.8% in assay [3]; 1.12% in assay [4]; 25.4% in [5]; -0.62% in [6]. Besides, the inhibition is 26.8% in assay [7]; 1.12% in assay [8]; 13.8% in [9]; 3.72% in assay [10]; 37.9% in [11]; -6.8% in [12]. Also, the inhibition in [13] turned out to be 5.75%; in assay [14], 18.8%; in assay [15], 60.8%; in assay [16] it was 16.7%; in [17], 64.8%; in [18] it was 1.56%. For the same compound, the values for the inhibition in assay [19] and in [20] were 5.6% and 0.43%, respectively.

Regarding `CC(C)c1ccc(Nc2nccc(-c3cnn4ncccc34)n2)cc1`, the inhibition in assay [1] was found to be 40.8%; in assay [2], 0.49%; in assay [3], 1.12%; in [4] it was 12%; in assay [5] it was 45.8%; in [6] it was 6.8%. The inhibition in assay [7] came to 14.4%; in [8], 4.06%; in [9] it was 10.1%; in [10], 5.09%; in assay [11] it was 13.4%; in assay [12], 1.98%. The inhibition in [13] is 16.8%; in [14], 19.2%; in assay [15], 62.4%; in [16], 1.55%; in [17], 13.4%; in assay [18] it was 1.68%. For the same compound, the inhibition in [19] is 3.15%; in assay [20], -6.64%.

On to `CN1CCN(C(=O)c2ccc(NC(=O)Nc3ccc(N(C)c4ccnc(Nc5ccc(CS(C)(=O)=O)cc5)n4)cc3)cc2)CC1`, for which the inhibition in [1] was found to be 79.3%; in assay [2], 1.47%; in assay [3], 4.04%; in assay [4] it was 29.2%; in [5], 88.6%; in [6], 38.8%. Besides, the inhibition in assay [7] worked out at 76.8%; in assay [8], 27.2%; in assay [9], 67.1%; in [10], 60.7%; in [11], 82.8%; in [12], 18.6%. The inhibition in assay [13] turned out to be 58.6%; in [14], 14.6%; in [15], 54.1%; in assay [16], 10.7%; in assay [17], 42.2%; in assay [18], 0.11%. Besides, the inhibition in assay [19] is 5.6%; in [20], -0.89%.

Turning to `COc1cc2ncnc(Nc3ccc4c(cnn4Cc4ccccc4)c3)c2cc1OC`, the inhibition in [1] is 6.26%; in assay [2], 1.94%; in [3], 6.16%; in [4] it was 6.05%; in assay [5], 9.57%; in [6], 8.77%. Besides, the inhibition in assay [7] came out at 28.6%; in assay [8] it was 3.73%; in assay [9], 9.3%; in [10], 9.71%; in assay [11], 40%; in assay [12], 3.2%. For the same compound, the inhibition turned out to be 2.02% in assay [13]; 6.51% in [14]; 4.63% in [15]; 10.1% in assay [16]; 41.8% in [17]; 0.35% in assay [18]. Besides, the results for the inhibition in assay [19] and in assay [20] were 4.63% and 4.44%, respectively.

On to `Cc1ccc(NC(=O)CC2CC2)cc1-c1ccc(C(=O)NCC2CC2)cc1`, for which the inhibition came out at 8.86% in assay [1]; 2.5% in assay [2]; 2.58% in [3]; 5.55% in assay [4]; 9.67% in assay [5]; 4.79% in assay [6]. Also, the inhibition was 9.25% in assay [7]; 2.68% in [8]; 10% in assay [9]; 7.7% in [10]; 28.8% in assay [11]; -0.78% in [12]. Moreover, the inhibition in [13] amounted to 1.45%; in assay [14], 4.69%; in assay [15], 8.56%; in assay [16], 4.43%; in assay [17] it was 8.28%; in [18], 0.3%. Besides, the results for the inhibition in [19] and in assay [20] were 5.61% and -2.32%, respectively.

`CCOc1nccc2c1nc(-c1nonc1N)n2CC`: the inhibition in assay [1] was 20.2%; in assay [2], 1.66%; in [3], -0.64%; in assay [4], 5.11%; in assay [5] it was 7.29%; in [6] it was 5.47%. Also, the inhibition was 12.3% in [7]; 8.5% in [8]; 20.2% in assay [9]; 9.76% in assay [10]; 28.7% in assay [11]; 10% in [12]. For the same compound, the inhibition in [13] was 5.31%; in assay [14] it was 5.15%; in [15] it was 11.8%; in [17], 5.71%; in assay [18], 3.59%; in [19] it was 5.69%. Further, the inhibition in assay [20] was determined as 1.77%.

As to `COC(=O)c1ccc2c(c1)C(=Cc1cc(Br)c(O)c(Br)c1)C(=O)N2`, the inhibition in [1] was determined as 6.26%; in assay [2], 1.55%; in [3], 7.02%; in [4], 3.82%; in assay [5], 13.8%; in [6] it was 7.67%. Also, the inhibition in [7] turned out to be 25.8%; in assay [8], 7.28%; in [9] it was 39.8%; in assay [10], 12.2%; in assay [11], 21.5%; in [12] it was 1.56%. For the same compound, the inhibition in [13] was 3.36%; in assay [14], 6.38%; in [15] it was 9.41%; in [16], 8.74%; in assay [17], 19.6%; in assay [18], 30.9%. The values for the inhibition in assay [19] and in [20] were 75.9% and 0.74%, respectively.

On to `Cc1ccc2c(-c3ccnc(Nc4ccc5c(c4)OCCO5)n3)c(-c3ccc(C(F)(F)F)cc3)nn2n1`, for which the inhibition was 4.63% in [1]; -1.35% in assay [2]; -0.65% in [3]; -0.75% in assay [4]; 2.42% in assay [5]; -1.02% in [6]. In addition, the inhibition was 3.09% in assay [7]; 0.74% in assay [8]; 1.64% in assay [9]; 1.62% in assay [10]; 5.72% in assay [11]; -0.07% in [12]. The inhibition was 4.33% in assay [13]; 1.22% in assay [14]; 2.46% in assay [15]; 1.69% in [16]; 5.52% in [17]; -0.03% in [18]. Besides, the inhibition in assay [19] was 0.07%; in [20], -0.8%.

Regarding `CC(C)c1ccc2c(c1)NC(=O)/C2=N/Nc1ccc(S(N)(=O)=O)cc1`, the inhibition in [1] was 29.8%; in assay [2], -0.9%; in [3], 2.77%; in [6], 8.25%; in assay [7] it was 34%; in [8], 1.58%. For the same compound, the inhibition in [9] was 6.41%; in assay [10], 4.75%; in [11], 30.7%; in assay [12], 1.23%; in [13] it was -1.8%; in assay [14], 0.66%. The inhibition in assay [15] was 3.01%; in assay [16], 3.8%; in [17], 14%; in assay [18], 0.59%; in assay [19] it was 0.2%; in [20], 1.61%.

For `C[C@@H](Oc1cc(-n2cnc3ccc(OC[C@@H](O)CO)cc32)sc1C(N)=O)c1ccccc1Cl`, the inhibition in [1] is 54.6%; in assay [2], 0.8%; in assay [3], 2.17%; in [4], -2.91%; in [5], -1.09%; in assay [6], 0.87%. Besides, the inhibition in assay [7] was 7.49%; in [8], 2.02%; in assay [9], 5.35%; in [10], -0.83%; in assay [11], 10.8%; in assay [12] it was -4.17%. The inhibition in [13] was 6.85%; in [14], 1.32%; in [15] it was 11.6%; in [16], 3.67%; in [17], 5.14%; in assay [18], 0.51%. Further, the inhibition in [19] is 2.19%; in [20], 1.72%.

As for `Nc1nccc(-c2c(-c3ccc(F)cc3)nn3cc(C(F)(F)F)ccc23)n1`, the inhibition is 2.13% in assay [1]; -1.38% in assay [2]; 1.04% in assay [3]; 2.76% in assay [6]; -0.03% in [7]; 0.95% in [8]. Moreover, the inhibition was 0.97% in assay [9]; -0.45% in assay [10]; 3.56% in [11]; 1.05% in [12]; -2.78% in [13]; 4.58% in assay [14]. The inhibition in assay [15] was 2.24%; in assay [16], 1.35%; in assay [17], 1.39%; in [18], 0.31%; in [19], -1.94%; in [20], -0.75%.

In the case of `CCS(=O)(=O)c1ccc(OC)c(Nc2nccc(N(C)c3ccc4c(C)n[nH]c4c3)n2)c1`, the inhibition in assay [1] is 70.9%; in [2], 20.6%; in [3], 70.2%; in assay [4], 4%; in assay [5], 19%; in assay [6] it was 64.8%. The inhibition in assay [7] stood at 83.5%; in assay [8], 4.04%; in [9], 8.57%; in assay [10] it was 58.1%; in assay [11], 80.2%; in [12], 2.28%. Moreover, the inhibition in [13] was 11.8%; in assay [14], 12.1%; in assay [15], 51.3%; in [16], 42.5%; in [17] it was 81.2%; in assay [18], 11.4%. Also, the inhibition is 50.3% in assay [19] and -1.92% in [20].
